Test results as given in the supplement of paper PMC8866396.
± gives the standard deviation of the averaged measurements.

The molecules below were run on IL-6-GFP PC-9GR (assay: cell viability (CCK-8 OD) relative to DMSO control (fraction of control); higher = more viable cells). Details: compound concentration: 10 uM; treatment time: 48 h.
Procedure, shortened: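 Compounds from a purchased library of 510 were each tested at a final 10 μM for 48 h on PC-9 and PC-9GR lung cancer cells plated at 3000 cells/well in 96-well plates. These cells overexpressed IL-6-GFP from a lentiviral construct. Viability came from CCK-8 absorbance, given as the optical density of each well over that of the vehicle control well, across independent replicates numbering two.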

Row | Compound | cell viability
1 | CC(=O)c1c(C)c2cnc(Nc3ccc(N4CCNCC4)cn3)nc2n(C2CCCC2)c1=O.O=S(=O)(O)CCO | 0.918 ± 0.1
2 | Cc1oncc1C(=O)Nc1ccc(C(F)(F)F)cc1 [Leflunomide] | 1.1 ± 0.067
3 | OCC1OC(c2ccc(F)c(Cc3cc4ccccc4s3)c2)C(O)C(O)C1O (stereo unspecified) [Ipragliflozin (ASP1941)] | 0.779 ± 0.068
4 | CC(OC1OCCN(Cc2n[nH]c(=O)[nH]2)C1c1ccc(F)cc1)c1cc(C(F)(F)F)cc(C(F)(F)F)c1 (stereo unspecified) [Aprepitant] | 1.01 ± 0.071
5 | CCC1(O)C(=O)OCc2c1cc1n(c2=O)Cc2cc3cc(O)ccc3nc2-1 (stereo unspecified) [Hydroxy Camptothecine] | 0.38 ± 0.2
6 | Cc1cc2c(C(N)=O)cccc2n1-c1nc2c(c(NCc3ccccc3)n1)COCC2 | 0.204 ± 0.1
7 | Nc1ccc(C(=O)[O-])c(O)c1.[Na+] [Sodium 4-Aminosalicylate] | 1.02 ± 0.3
8 | CC(=O)OCC(=O)C1(O)C(C)CC2C3CCC4=CC(=O)C=CC4(C)C3(F)C(O)CC21C (stereo unspecified) [Dexamethasone Acetate] | 0.9 ± 0.23
9 | CNC(=O)c1ccccc1Sc1ccc2c(/C=C/c3ccccn3)n[nH]c2c1 [Axitinib] | 0.712 ± 0.0072
10 | CC(C)(C)OC(=O)NC1CCCCC/C=C\C2CC2(C(=O)NS(=O)(=O)C2CC2)NC(=O)C2CC(OC(=O)N3Cc4cccc(F)c4C3)CN2C1=O (stereo unspecified) [Danoprevir (ITMN-191)] | 1.1 ± 0.02
11 | COc1c2occc2cc2ccc(=O)oc12 [Methoxsalen] | 0.933 ± 0.062
12 | O=c1[nH]cc(F)c(=O)[nH]1 [Fluorouracil (5-Fluoracil, 5-FU)] | 0.731 ± 0.011
13 | COc1cc(/C=C/C(=O)/C=C(O)/C=C/c2ccc(O)c(OC)c2)ccc1O [Curcumin] | 1.36 ± 0.48
14 | NC(CC(=O)N1CCn2c(nnc2C(F)(F)F)C1)Cc1cc(F)c(F)cc1F (stereo unspecified) [Sitagliptin] | 1.62 ± 0.63
15 | COc1cc2nccc(Oc3ccc(NC(=O)NC4CC4)c(Cl)c3)c2cc1C(N)=O.CS(=O)(=O)O [lenvatinib Mesylate] | 1.15 ± 0.17
16 | O=C(c1cc(Cc2n[nH]c(=O)c3ccccc23)ccc1F)N1CCN(C(=O)C2CC2)CC1 | 1.09 ± 0.081

Row | Compound | cell viability
17 | N#Cc1ccc(C2CCCc3cncn32)cc1 (stereo unspecified) [Fadrozole] | 0.6645 ± 0.0044
18 | CC(C(=O)O)c1ccc2c(c1)[nH]c1ccc(Cl)cc12 (stereo unspecified) [Carprofen] | 1.16 ± 0.41
19 | C=CC(=O)Nc1cc(Nc2nccc(-c3cn(C)c4ccccc34)n2)c(OC)cc1N(C)CCN(C)C [Osimertinib (AZD9291)] | 0.225 ± 0.073
20 | O=C(NCC1CN(c2ccc(N3CCOCC3=O)cc2)C(=O)O1)c1ccc(Cl)s1 (stereo unspecified) [Rivaroxaban] | 0.949 ± 0.11
21 | Cc1c(-c2ccc(O)cc2)n(Cc2ccc(OCCN3CCCCCC3)cc2)c2ccc(O)cc12.Cl [Bazedoxifene HCl] | 0.539 ± 0.098
22 | CNCC(O)C(O)C(O)C(O)CO.Cc1c(Nc2ncccc2C(=O)O)cccc1C(F)(F)F [Flunixin Meglumin] | 1.15 ± 0.12
23 | CCC1/C=C(\C)CC(C)CC(OC)C2OC(O)(C(=O)C(=O)N3CCCCC3C(=O)OC(/C(C)=C/C3CCC(Cl)C(OC)C3)C(C)C(O)CC1=O)C(C)CC2OC (stereo unspecified) [Pimecrolimus] | 1 ± 0.18
24 | CC(C)(C)c1nc(-c2cccc(NS(=O)(=O)c3c(F)cccc3F)c2F)c(-c2ccnc(N)n2)s1 | 1.14 ± 0.12
25 | Cc1cn(-c2cc(NC(=O)c3ccc(C)c(Nc4nccc(-c5cnccn5)n4)c3)cc(C(F)(F)F)c2)cn1 [Radotinib] | 0.7942 ± 0.0035
26 | CCCC1CC(C(=O)NC(C(C)O)C2OC(SC)C(O)C(O)C2O)N(C)C1.Cl (stereo unspecified) [Lincomycin HCl] | 1.13 ± 0.27
27 | O=C(O)CCc1nc(-c2ccccc2)c(-c2ccccc2)o1 [Oxaprozin] | 0.9414 ± 0.0067
28 | CCOc1ccc(Cc2cc(C34OCC(CO)(O3)C(O)C(O)C4O)ccc2Cl)cc1 (stereo unspecified) [Ertugliflozin] | 1.43 ± 0.46
29 | CN1C(=O)/C(=C2/C(=O)Nc3ccccc32)c2ccccc21 [Meisoindigo] | 1.39 ± 0.44
30 | S=c1nc[nH]c2nc[nH]c12 [Mercaptopurine (6-MP)] | 1.13 ± 0.24
31 | CCOC(=O)c1c(N)sc2c1CCN(Cc1ccccc1)C2.Cl [Tinoridine hydrochloride] | 1.12 ± 0.27
